Most compounds without a hit are left out; they make up all but 0.91% or so of the library.
QS inhibitor – S. aureus quorum sensing inhibitors, primary screen, RNAIII-GFP reporter, flow cytometry; inhibition, % at 2 µM; S. aureus RN6390 RNAIII-GFP reporter, AIP-induced, flow cytometry 3 h; AID 527, 2006; 24,000 tested, 0.3% active;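 active means share of bacteria positive for the green fluorescent reporter and its mean brightness both inhibited by 50% or more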;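 further: 0% = AIP-stimulated control and 100% = unstimulated bacteria without AIP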
Prostate diff – activators of LNCaP prostate cell differentiation, primary screen, flow cytometry side scatter | AID 795, 2007 | 24,000 tested, 0.56% active | 4 d | side scatter shift, % at 10 µM;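 active means side scatter shift above 30%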;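 further: androgen-responsive LNCaP prostate cancer cells in charcoal-stripped serum medium; percent of cells past a gate set so DMSO wells show 10% shift; higher shift means more granular cells and more differentiation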
* = called active by the depositor; . = no result given.

SMILES | QS inhibitor | Prostate diff
Cc1ccc2oc(=O)c3cc(C(=O)N4CCN(c5ncccn5)CC4)sc3c2c1 | 0 | 5
CCN(CCNC(=O)C1CCN(Cc2nc(-c3cccc(Cl)c3)oc2C)CC1)c1ccccc1 | 4 | 24
CCN1CCCC1CNC(=O)c1cc2c(-c3cccc(OC)c3)nn(C)c2s1 (stereo unspecified) | 1 | 23
CCn1c(N)c(C(=O)NCCCOC)sc1=S | 2 | 11
c1ccc(N2CCN(c3nnc(Cc4cccnc4)c4ccccc34)CC2)nc1 | 2 | 30*
O=C(Nc1ccc2c(c1)OCO2)C(c1ccccc1)N1CCCCC1 (stereo unspecified) | 12 | 12
CCC(C)NC(=O)c1ccccc1NC(=O)CN1C(=O)c2ccccc2S1(=O)=O (stereo unspecified) | -6 | 3
CCN(CCNC(=O)C1CCN(Cc2nc(-c3ccc(Cl)cc3)oc2C)CC1)c1ccccc1 | 1 | 66*
Cc1ccc(C2=Nc3ccccc3NC(C)(c3ccc(C)o3)C2)o1 (stereo unspecified) | 0 | 35*
COc1ccc(-c2cc(C(F)(F)F)nc(N3CCN(C)CC3)n2)cc1 | 3 | 43*
COc1ccc(-c2noc(CCC(=O)NCCCN3CCC(C)CC3)n2)cc1 | -2 | 2
Cc1oc(-c2cccc(Cl)c2)nc1CN1CCCC(C(=O)NCCCN2CCOCC2)C1 (stereo unspecified) | -8 | 26
Cc1nc2sc(C(c3ccccc3)N3CCN(c4ccccc4F)CC3)c(O)n2n1 (stereo unspecified) | -1 | 4
O=c1cc(N2CCc3ccccc3C2)[nH]c(=O)n1C1CCCCC1 | 4 | 62*
O=C1c2ccccc2C(=O)N1Cc1nc2ccccc2c(=O)n1CCN1CCOCC1 | 1 | 3
CCN(CCNC(=O)C1CCCN(Cc2nc(-c3ccc(OC)cc3)oc2C)C1)c1ccccc1 (stereo unspecified) | 21 | 10
Cc1cc(N2CCC(N(C)C3CCCC3)CC2)nc2cc(O)ccc12 | 0 | 44*
COc1ccc(C2N(c3cc(Cl)ccc3OC)C(=O)C3CCCN32)cc1OC (stereo unspecified) | -6 | 1
O=C(Cn1ccc2ccccc2c1=O)NCCC(=O)NC1CCN(Cc2ccccc2)CC1 | 1 | 17
C=CCn1c(=N)n(CC(O)COc2ccccc2OC)c2ccccc21 (stereo unspecified) | -1 | 12
CC1=C(C)[N+](=O)C2CCCCC2N1[O-] (stereo unspecified) | 0 | 2
Cc1oc(-c2cccc(Cl)c2)nc1CN1CCC(C(=O)N2CCN(c3ccccn3)CC2)CC1 | 23 | 24
CC1CCN(C(C(=O)Nc2ccc3c(c2)OCO3)c2ccccc2)CC1 (stereo unspecified) | 15 | 14
Cc1ccc(CSC2=NCCN2C(=O)C2CC2)cc1 | 0 | 8
CCOC(=O)c1cnn(-c2cc(C)c3cc(C)cc(C)c3n2)c1N | -4 | 32*
SMILES | QS inhibitor | Prostate diff
CCc1ccc(-c2nc(CN3CCC(C(=O)NCCN(CC)c4ccccc4)CC3)c(C)o2)cc1 | 10 | 32*
O=C(NC1CCCCCCC1)c1ccc2c(c1)N(Cc1ccc(F)cc1)C(=O)CS2=O (stereo unspecified) | 2 | 6
Cn1c(C(=O)NCCCN2CCN(c3ccccc3F)CC2)cc2c(=O)n(C)c3ccccc3c21 | -2 | 70*
CCOc1ccccc1N1CCN(c2nc3ccccc3nc2C(C#N)C(=O)OC)CC1 (stereo unspecified) | 0 | 5
O=C(c1cccc2ccccc12)N1CCC(N2CCN(c3ccccc3)CC2)CC1 | 0 | 15
O=C(CCCn1c(=S)[nH]c2cc3c(cc2c1=O)OCO3)N1CCN(c2ccccc2)CC1 | -8 | 7
O=C(CCc1nc(-c2ccccc2F)no1)NC1CCN(Cc2ccccc2)CC1 | -7 | 15
COc1cccc(C2=NOC(C(=O)NC3CCCCC3)C2)c1 (stereo unspecified) | 0 | 5
Cc1ccc2nc(NC(=O)C(NS(=O)(=O)c3cccc4nsnc34)C(C)C)sc2c1 (stereo unspecified) | 7 | .
COc1ccc(OCC(O)CN2CCCCC2)cc1 (stereo unspecified) | -9 | 2
Cc1oc(-c2ccc(Cl)cc2)nc1CN1CCC(C(=O)N2CCN(c3ccccn3)CC2)CC1 | 0 | 43*
CC1CCN(CCNC(=O)c2ccc3c(=O)n(CCc4ccccc4)c(=O)[nH]c3c2)CC1 | 3 | 5
CC1CCCN(C(C(=O)Nc2ccc3c(c2)OCO3)c2ccccc2)C1 (stereo unspecified) | 99* | 13
CN(C)c1ccc(-c2nn3c(-c4ccc(Cl)cc4Cl)nnc3s2)cc1 | 0 | 39*
CCC(=O)Nc1cccc(-c2nc3ccccc3c(=O)o2)c1 | -1 | 7
Cc1ccc(-c2noc(CCC(=O)NCCCN3CCN(c4cccc(Cl)c4)CC3)n2)cc1 | 1 | 44*
COc1ccc(S(=O)(=O)Nc2c(C)ccc3nsnc23)cc1OC | -4 | 12
CCc1ccc(-c2nc(CN3CCC(C(=O)N4CCN(c5ccccc5)CC4)CC3)c(C)o2)cc1 | -6 | 35*

Bioassay records as filed in PubChem.
